Results filed as inconclusive are left out. A call without a number means that no potency is given here. Unmarked numbers belong to inactive results. Active and inactive are the calls of the source. The call rests on the fitted dose curve; in most records, active means well fitted activation curve with a large enough effect in the signal ratio in the repeat runs (not every such curve was filed as active); inconclusive means weak or mixed curves; inactive means flat fitted curve, though single readings scatter; the % refers to the signal ratio.
Assay: qHTS assay to identify small molecule agonists of the TGF-beta/Smad signaling pathway (AID 1346859)
Settings: SBE-bla HEK293T, TGF-beta/Smad beta-lactamase reporter, 5 h; series mostly up to 76.8 µM
Excerpt: U.S. Tox21 Program National Center for Advancing Translational Sciences [NCATS] NIH Chemical Genomics Center [NCGC] U.S. Environmental Protection Agency [EPA] National Institutes of Environmental Health Sciences [NIEHS] National Toxicology Program [NTP] U.S. Food and Drug Administration [FDA] Tox21 Assay Overview: Transforming growth factor beta (TGF-beta) superfamily consists of a large number of structurally related dimeric proteins that act as hormones or local mediators in regulating a wide range of biological functions. This superfamily includes TGF-betas themselves, the bone morphogenetic proteins (BMPs) and the activins. These ligands induce oligomerization of serine/threonine receptor kinases and phosphorylate the cytoplasmic signaling molecules of Smad protein family. CellSensor SBE-bla HEK 293T cell line (Life Technologies, Carlsbad, CA), responsive to TGF-beta was used to screen Tox21 10K compound library for identification of agonists/antagonists of the Smad signaling pathway. This cell line contains a beta-lactamase reporter gene under control of the Smad binding element (SBE) stably integrated into HEK 293T cells.
Tox21 Assay Protocol Summary: SBE-bla HEK 293T cells were dispensed at 4,000/well in 6 uL of assay medium into black wall/clear-bottom 1536-well plates using a Multidrop Combi (ThermoFisher Scientific, Waltham, MA) dispenser. After the assay plates were incubated at 37 C and 5% CO2 for an overnight, 23 nL of compounds dissolved in DMSO, positive controls or DMSO only was transferred to the assay plate by a Pintool station (Kalypsys, San Diego, CA). The assay plates were incubated at 37 C and 5% CO2 for 5 hr. One uL of LiveBLAzer B/G FRET substrate (Life Technologies) was added using a Flying Reagent Dispenser (Aurora Discovery, San Diego, CA) and the plates were incubated at room temperature for 2 hr. Fluorescence intensity (405 nm excitation, 460 nm and 530 nm emissions) was measured using an Envision plate reader (PerkinElmer, Shelton, CT).

| Structure (SMILES) | Potency | activation |
| --- | --- | --- |
| CCC(C)c1ccccc1 (stereo not given) | inactive |  |
| O=C1NCCN1CCN1CCC(c2cn(-c3ccc(F)cc3)c3ccc(Cl)cc23)CC1 | inactive |  |
| CC(COC(=O)c1ccccc1)OC(=O)c1ccccc1 (stereo not given) | inactive |  |
| CCCCN(CCCC)CCC(O)c1cc2c(Cl)cc(Cl)cc2c2cc(C(F)(F)F)ccc12 (stereo not given) | inactive |  |
| ClC/C=C\CCl | inactive |  |
| C[C@]12CC[C@H]3C(=CCc4cc(O)ccc43)[C@@H]1CCC2=O | inactive |  |
| Cc1cccc(Br)c1 | inactive |  |
| CC1CCCCN1CCCOC(=O)c1ccc(OC2CCCCC2)cc1 (stereo not given) | inactive |  |
| C(=C/c1ccccc1)/c1ccccc1 | inactive |  |
| CCCCOC(=O)C(C)CC (stereo not given) | inactive |  |
| C[C@@H]1CC[C@H]2C(C)(C)[C@H]3C[C@@]12CC[C@@]3(C)O | inactive |  |
| Cc1cnccn1 | inactive |  |
| CSc1c(Cl)c(Cl)c(Cl)c(Cl)c1Cl | inactive |  |
| CC1CNCC(C)O1 (stereo not given) | inactive |  |
| CCCCCCCOC(=O)c1ccc(O)cc1 | inactive |  |
| C=C(C)C(=O)OCCC[Si](Cl)(Cl)Cl | inactive |  |
| CCOC(=O)[C@@](C)(N)Cc1ccc(O)c(O)c1 | inactive |  |
| CCCCCCCCCCCCCCCC | inactive |  |
| C=CC(=C)CCC=C(C)C | inactive |  |
| COCC(=O)O[C@]1(CCN(C)CCCc2nc3ccccc3[nH]2)CCc2cc(F)ccc2[C@@H]1C(C)C | inactive |  |

| Structure (SMILES) | Potency | activation |
| --- | --- | --- |
| C/C=C/CO | inactive |  |
| Cc1c(C)n(Cc2ccccc2)c2ccc(C(=O)OCCN(C)C)cc12 | inactive |  |
| Cc1c(C(=O)O)cccc1[N+](=O)[O-] | inactive |  |
| CC(C)=C1CC[C@@H](C)CC1=O | inactive |  |
| C=C/C=C/C=C/CCCCC |  | -2.28% [at 15.8 µM] |
| c1ccc(Sc2ccccc2)cc1 | inactive |  |
| O=C1OC(=O)c2ccc3c4c(ccc1c24)C(=O)OC3=O | inactive |  |
| O=C(NO)c1ccccc1 | inactive |  |
| CN1CN(C)CN(C)C1 | inactive |  |
| C[Si](C)(C)Cl | inactive |  |
| CC(C)CCOCCC(C)C | inactive |  |
| CCCCCCCC/C=C\CCCCCCCC(=O)OCCOC(=O)CCCCCCC/C=C\CCCCCCCC | inactive |  |
| Cc1cncc(C)c1 | inactive |  |
| COC(=O)C1=C(C)NC(C)=C(C(=O)OCCCN2CCC(c3ccccc3)(c3ccccc3)CC2)C1c1cccc([N+](=O)[O-])c1 (stereo not given) | inactive |  |
| C=CCCCCCCC=C | inactive |  |
| Brc1ccccn1 | inactive |  |
| CN(C)c1ccc(N=Nc2ccccc2C(=O)O)cc1 | inactive |  |
| CCCCCCCCCCOCC(O)CN (stereo not given) | inactive |  |
| CC(C)=CCCC(C)O (stereo not given) | inactive |  |
| CC(NCCC(c1ccccc1)c1ccccc1)c1ccccc1 (stereo not given) | inactive |  |

— PubChem BioAssay (Tox21)
